Assay outcomes from PubChem.
JMJD2E inh – JMJD2E (human) inhibition; B2RXH2; JMJD2E catalytic domain, FDH-coupled NADH fluorescence (FDH is formaldehyde dehydrogenase); Potency, µM (series often up to 57.1 µM), without a hit: at the highest dose activity change, negative = inhibition, hits mostly inhibitors; actives 1.6% (n = 230,000); AID 2147; active means well fitted inhibition curve with a large enough effect, not every such curve was filed as active; inconclusive means small, poorly fitted or top-dose-only effect, or another doubt; inactive means no such curve, though single readings can be large or run the other way;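 further: 0% = wells with enzyme and -100% = buffer wells without enzyme; nearly all actives have a fitted effect of over 50% in size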
Target sequence (B2RXH2 1-337 limits assumed): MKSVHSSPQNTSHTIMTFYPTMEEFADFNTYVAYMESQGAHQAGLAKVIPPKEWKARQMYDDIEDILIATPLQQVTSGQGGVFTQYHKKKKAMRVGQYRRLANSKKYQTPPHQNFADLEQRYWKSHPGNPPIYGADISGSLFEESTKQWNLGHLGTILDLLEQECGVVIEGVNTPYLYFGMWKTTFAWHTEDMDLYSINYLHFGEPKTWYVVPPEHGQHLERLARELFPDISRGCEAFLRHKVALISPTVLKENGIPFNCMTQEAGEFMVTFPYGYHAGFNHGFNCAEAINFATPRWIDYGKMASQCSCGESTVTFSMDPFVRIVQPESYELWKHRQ
Sfp PPTase inh – Sfp phosphopantetheinyl transferase inhibition | Biochemical Sfp PPTase activity, qHTS | Potency, µM, without a hit: largest response in the series, negative = inhibition, actives largely listed as inhibitors | actives 3.5% (n = 310,000);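 further: the enzyme is Sfp with the accession as filed and its product quenches rhodamine fluorescence; 0% = enzyme reaction without inhibitor and -100% = no enzyme wells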
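Step 1, compound plus 15 nM Sfp-PPTase, 15 min, room temperature. Step 2, add rhodamine-CoA (5 uM) and BHQ-2-YbbR (12.5 uM). Step 3, read 525/598 nm fluorescence at 0 and 30 min.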
Epigenetic reg – regulators of epigenetic silencing causing reporter derepression in mouse cells. murine LDR cells, GFP reporter derepression, 30 h. Potency, µM (titrated, usually from 53.9 µM), for inactives: top-dose GFP activation, actives largely listed as activators. actives 0.2% (n = 280,000). AID 1865; further: % of control where 0% means no effect; nearly all actives have a fitted effect of over 60% in size
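Derepression of a silenced CMV-GFP reporter in murine LDR cells is scored by enumerating GFP-positive cells with a laser-scanning microplate cytometer after 30 hours of treatment at 37 C.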
KAT2A inh – inhibitors of human GCN5L2 histone acetyltransferase. Q92830. GCN5L2 HAT assay, ThioGlo1 CoA-SH fluorescence. Potency, µM (highest dose often 58.9 µM), without a hit: at the top dose activity change, negative = inhibition, actives largely listed as inhibitors. actives 0.21% (n = 390,000). AID 504327; further: on the % scale 0 is the no-effect control and ±100 the full control effect
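Fluorescence readout, Ex340nm/Em540nm: ThioGlo1 (50uM final) reacts with free CoA thiol released as 20nM GCN5L2 acetylates H3(1-25) peptide (75uM) using acetyl-CoA (70uM). Compound and enzyme sat 15 min beforehand; 20 min room-temperature reaction.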
IMPase Li cell – IMPase inhibition in cells with lithium potentiation; CHO-M1 cells, IP1 TR-FRET (IP-One), carbachol + lithium; Potency, µM (doses to about 59.4 µM), inactives show top-dose activity, negative = IMPase inhibition, actives largely listed as inhibitors; actives 0.35% (n = 210,000);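 further: IP1 builds up when IMPase is blocked and the TR-FRET signal falls; plate controls were basal vehicle for no effect and high inhibitor control for full effect; nearly all actives have a fitted effect of over 50% in size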
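Lithium-sensitised IP1 accumulation assay; M1-expressing CHO cells treated 30 min at 37C with compound. Competitive antibody detection by time-resolved FRET followed a 10 min room-temperature lysis step.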
NPSR antag – blocks cAMP signaling of the human neuropeptide S receptor; AID 1461; Potency, µM (doses to about 38.3 µM), for inactives: top-dose activity change, negative = inhibition, actives largely listed as inhibitors; CHO-NPSR cells, cAMP TR-FRET, antagonist mode; Q6W5P4; actives 1% (n = 220,000); further: on the % scale 0 is the no-effect control and ±100 the full control effect; nearly all actives have a fitted effect of over 50% in size
Target sequence (Q6W5P4 whole entry, looked up): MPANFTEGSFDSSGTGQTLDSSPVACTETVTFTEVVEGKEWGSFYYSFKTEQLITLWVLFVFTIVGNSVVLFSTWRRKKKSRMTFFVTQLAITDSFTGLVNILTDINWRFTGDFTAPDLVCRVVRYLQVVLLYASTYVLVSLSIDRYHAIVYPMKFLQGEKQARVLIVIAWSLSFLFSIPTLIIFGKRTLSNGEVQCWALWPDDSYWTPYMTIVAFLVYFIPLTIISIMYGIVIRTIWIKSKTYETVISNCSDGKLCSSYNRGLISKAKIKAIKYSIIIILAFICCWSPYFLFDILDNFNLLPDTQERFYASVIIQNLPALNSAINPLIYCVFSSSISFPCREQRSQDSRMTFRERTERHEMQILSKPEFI
The depositor's hits bear a star; ! = not active in a repeat; [ ] = dose if it differs, or a comment. A selection: hits, their analogues and other compounds. The true share with any hit is near 3.6%. Unless noted, the call rests on the fitted dose curve; in most records, active means well fitted curve in the direction sought with a large enough effect; inconclusive means small, poorly fitted or top-dose-only effect, or another doubt; inactive means no such curve, though single readings can be large; an effect the other way counts as inactive or inconclusive. Potency means the concentration at half of the fitted maximal effect.

What do the screens show for `NC[C@H](O)c1ccc(O)c(O)c1`?
JMJD2E inh: 10µM*; Sfp PPTase inh: inconclusive; Epigenetic reg: 0%; KAT2A inh: inconclusive; IMPase Li cell: -6%; NPSR antag: 10%[46.1 µM]

How did CN(C)C(=O)NC1CCCCCCC1 do in these assays?
Sfp PPTase inh: -8%; KAT2A inh: -6%

What do the screens show for `Cc1ccc(-n2c(=S)[nH]c3nc4c(cc3c2=O)COC(C)(C)C4)cc1`?
JMJD2E inh: 12%; Sfp PPTase inh: 26%; Epigenetic reg: -2%; KAT2A inh: -1%; IMPase Li cell: 2%; NPSR antag: inconclusive

Results for O=C1CC(/C=C/c2ccc([N+](=O)[O-])cc2)=Nc2ccccc2N1 ?
JMJD2E inh: inconclusive; Sfp PPTase inh: 22µM*; Epigenetic reg: -2%; KAT2A inh: -2%; NPSR antag: 16%

What do the screens show for `O=c1[nH]c2cc3c(cc2cc1CN(Cc1cccnc1)C(=S)NCc1ccco1)OCCO3`?
JMJD2E inh: 4%; Sfp PPTase inh: 5µM*; Epigenetic reg: 1%; KAT2A inh: 3%; IMPase Li cell: 14%; NPSR antag: 42%

What do the screens show for `COC(=O)CSc1[nH]c(=O)cc(C)c1C#N`?
JMJD2E inh: 3%; Sfp PPTase inh: 10%; Epigenetic reg: -1%; KAT2A inh: -5%; NPSR antag: -6%[46.1 µM]

How did Cc1cc(=O)oc2c(CN3CCCC3)c(O)ccc12 do in these assays?
Sfp PPTase inh: 19%; KAT2A inh: -28%

How did Cc1cc(C)nc(SCc2ccc(C(=O)N/N=C/c3cccc(O)c3O)cc2)n1 do in these assays?
JMJD2E inh: 3.2µM*; Sfp PPTase inh: -12%; Epigenetic reg: 4%; KAT2A inh: -10%; IMPase Li cell: 19%; NPSR antag: -23%

What do the screens show for `CCN(CC)CCOC(c1ccccc1)c1ccc(C)cc1` (stereo unspecified)?
JMJD2E inh: -4%; Sfp PPTase inh: -3%; Epigenetic reg: 0%; KAT2A inh: -1%; IMPase Li cell: 16%; NPSR antag: 1%

What do the screens show for `CCCN(CC(=O)Nc1ccccc1C)C(=O)c1ccc2ccccc2n1`?
KAT2A inh: -12%

How did CN1CCN(C2Cc3ccccc3Sc3ccc(Cl)cc32)CC1 (stereo unspecified) do in these assays?
JMJD2E inh: -14%; Sfp PPTase inh: -23%; Epigenetic reg: -1%; KAT2A inh: -28%; IMPase Li cell: 24%; NPSR antag: 17%[46.1 µM]

How did Nc1ncnc2c1nc(-c1ccccc1)n2[C@H]1O[C@@H](CO)[C@@H](O)[C@H]1O do in these assays?
IMPase Li cell: 0%

How did O=C(Nc1ccc2cn[nH]c2c1)c1c(Cl)cccc1Cl do in these assays?
JMJD2E inh: -4%; Sfp PPTase inh: 40µM*; Epigenetic reg: 0%; KAT2A inh: 9%; IMPase Li cell: 2%; NPSR antag: -10%[46.1 µM]

What do the screens show for `COC(=O)C1=C(C)NC(C)=C(C(=O)NCCCN2CCC(c3ccccc3)(c3ccccc3)CC2)C1c1ccc([N+](=O)[O-])cc1` (stereo unspecified)?
Sfp PPTase inh: -23%; KAT2A inh: 0%

How did COc1ccc(OC)c(Nc2nc(-c3ccc(C)cc3)nc3ccccc23)c1 do in these assays?
Epigenetic reg: -1%; KAT2A inh: 25µM*

How did O=C(c1cccs1)c1no[n+]([O-])c1C(=O)c1cccs1 do in these assays?
JMJD2E inh: inconclusive; Sfp PPTase inh: 32µM*; Epigenetic reg: -1%; KAT2A inh: 0%; IMPase Li cell: 17%[38.3 µM]; NPSR antag: inconclusive

Results for CN(C)CC[C@@H](C(=O)C(C)(C)C)c1ccccn1 ?
IMPase Li cell: 5%

Results for CCCCCCCCCCCCCCCCOCC(CO)OC(C)=O (stereo unspecified) ?
JMJD2E inh: -2%; Sfp PPTase inh: 13%; Epigenetic reg: 1%; KAT2A inh: -2%; IMPase Li cell: 43%

How did O=C(c1cc(-c2ccco2)nn1-c1cccc(Cl)c1)N1CCCCC1 do in these assays?
JMJD2E inh: inconclusive; Sfp PPTase inh: 8.9µM*; Epigenetic reg: inconclusive; KAT2A inh: -15%; IMPase Li cell: 21%[38.3 µM]; NPSR antag: inconclusive

What do the screens show for `COc1ccc(C)cc1NC(=O)C1CCC(CNS(=O)(=O)c2ccc3c(c2)CCCC(=O)N3)CC1` (stereo unspecified)?
Epigenetic reg: -2%; KAT2A inh: -10%

What do the screens show for `CC1=CC(C)(C)Nc2ccccc21`?
JMJD2E inh: inconclusive; Sfp PPTase inh: 79µM*; Epigenetic reg: -1%; KAT2A inh: -2%; IMPase Li cell: -4%[38.3 µM]; NPSR antag: -18%[46.1 µM]

Results for CCCCCC=CCC=CCCCCCCCC(=O)OCC ?
Sfp PPTase inh: 27%; KAT2A inh: -2%

How did COc1ccc(OCC(=O)NNC(=S)NC(=O)c2ccc([N+](=O)[O-])cc2)cc1 do in these assays?
Sfp PPTase inh: 32µM*; KAT2A inh: inconclusive

How did CCOC(=O)C(CS)NCCN[C@@H](CS)C(=O)OCC (stereo partly specified) do in these assays?
Sfp PPTase inh: 1.6µM*; KAT2A inh: 20µM*

How did COC(=O)C1=C(C)N=c2s/c(=C/c3ccoc3)c(=O)n2C1c1ccccc1 (stereo unspecified) do in these assays?
JMJD2E inh: -6%; Sfp PPTase inh: 79µM*; Epigenetic reg: 1%; IMPase Li cell: 4%[38.3 µM]; NPSR antag: inconclusive

Results for COC1=CC(=O)C(O)=C/C1=C\C=C\c1ccccc1 ?
JMJD2E inh: 13µM*; Sfp PPTase inh: 11µM*; Epigenetic reg: inconclusive; KAT2A inh: -15%; IMPase Li cell: 33%

Results for CC(C)Cc1nnc(NC(=O)CSc2ccccn2)s1 ?
JMJD2E inh: 10%; Sfp PPTase inh: 45µM*; Epigenetic reg: 0%; KAT2A inh: -7%[0.501 µM]; IMPase Li cell: 7%[38.3 µM]; NPSR antag: -10%[46.1 µM]

How did CCn1c(CNC(=O)c2ccco2)nnc1SCC(=O)c1ccc(F)cc1 do in these assays?
Sfp PPTase inh: 17%; KAT2A inh: -4%

How did Oc1c(CN2CCN(c3ccccc3)CC2)cc(Br)c2cccnc12 do in these assays?
JMJD2E inh: inconclusive; Sfp PPTase inh: 13%; Epigenetic reg: inconclusive; KAT2A inh: -1%; IMPase Li cell: -3%; NPSR antag: 7.9µM*
